Calls of active or inactive are those of the source. Rule for the calls: active = hit-call score of the fitted dose curve at least 0.9, where 1 is the maximum; inactive = score below 0.9.

System in the first assay: not listed separately
The assay can be described thus: CCTE_Deisenroth_5AR_NBTE_donor: CCTE's 5alpha-reductase NanoBRET Target Engagement Assay […], Deisenroth Lab (AID 2284319). Particulars: actives raise or lower the signal. Here is the method: CCTE_Deisenroth_5AR NBTE (5alpha-reductase NanoBRET Target Engagement Assay) is a cell-based, single-readout assay that uses HEK293T, a human kidney cell line, with measurements taken at 5 hours after chemical dosing in a 384 well plate. This assay includes a primary and secondary screen as well as an autofluorscence screen.CCTE_Deisenroth_5AR NBTE_donor is one of four assay components measured from the CCTE_Deisenroth_5AR NBTE assay. It is designed to make measurements of donor luminescence, as detected by bioluminescence intensity emission signals using spectrometry technology.Data from the assay component CCTE_Deisenroth_5AR NBTE_donor was analyzed into 1 assay endpoint. This assay endpoint, CCTE_Deisenroth_5AR NBTE_donor, was analyzed with bidirectional fitting relative to DMSO as the negative control and baseline of activity. Using a type of inducible reporter, gain or loss-of-signal activity can be used to understand changes in the donor luminescence as related to 5alpha-reductase catalytic function. Furthermore, this assay endpoint can be referred to as a secondary readout, because this assay has produced multiple assay endpoints where this one serves an artifact detection function.
For transient expression of the SRD5A2-NanoLuc fusion protein, HEK293T cells are reverse transfected with pNLF1-C-SRD5A2 expression vector and incubated for 20 hours to facilitate fusion protein expression. For assay setup, 384-well non-binding surface (NBS) microplates are pre-dispensed with test chemical across an 8-point concentration series (10 nM - 29.9 uM) with two technical replicates per run. Cell suspensions are dispensed into the microplates and incubated with test chemical for a duration of three hours. Following pre-incubation with test chemical, the testosterone tracer is dispensed into each well and incubated an additional two hours. The total incubation period with test chemical is five hours, with testosterone tracer added the final two hours to reach target engagement equilibrium. For the NanoBRET endpoint measurements, a solution of Nano-Glo substrate and extracellular NanoLuc inhibitor solution is added to each test well and immediately scanned on a plate reader configured with multichromatic emission settings for donor luminescence ([…]) and acceptor fluorescence ([…]). DMSO solvent controls are included as baseline control. Plate-matched samples are run with mock tracer conditions or testosterone tracer to discriminate any potential non-specific substrate interference.
Background: BRET reads energy transfer from a luciferase to a nearby fluorophore.
Take `CCOP(=S)(OCC)SCSCC`: the outcome was inactive.

Regarding `ClC1=C(Cl)C2(Cl)C3C(Cl)C(Cl)CC3C1(Cl)C2(Cl)Cl` (centres undefined), the result was inactive.

Consider `O=P(OCC(Br)CBr)(OCC(Br)CBr)OCC(Br)CBr` (centres undefined), for which the outcome was inactive.

For the compound `CC1(C)CN=C(NN=C(/C=C/c2ccc(C(F)(F)F)cc2)/C=C/c2ccc(C(F)(F)F)cc2)NC1`, the AC50 (in general, the concentration giving half of the maximal activity seen) was 50 µM (active).

As to `CCCN(CCC)c1c([N+](=O)[O-])cc(C(C)C)cc1[N+](=O)[O-]`, the compound was called inactive.

As to `c1ccc2c(c1)Nc1ccccc1S2`, the result was inactive.

The subject of a further assay is TTR (gene 7276). The assay can be described thus: CCTE_GLTED_hTTR_0.5uM: CCTE's human Transthyretin (hTTR) Inhibition Assay, with 0.5uM TTR, Great Lakes Toxicology and Ecology Division (GLTED) Lab (AID 2284320).
Conditions: not given
Here is the method:
CCTE_GLTED_hTTR is a cell-free, single-readout assay designed to test the chemicals' ability to displace T4 from the human transthyretin (TTR) protein. TTR (at 0.125uM or 0.5uM) is incubated in presence of test chemical for 2 hours during which disrupting chemicals displace ANSA from the TTR protein. Results read fluorescence at 380 excitation and 475 emission.CCTE_GLTED_hTTR_0.5uM is the assay component measured from the CCTE_GLTED_hTTR assay. It is designed to make measurements of fluorescent polarization, using a form of binding reporter, as detected with Fluorescence signals by Fluorescence technology.Data from the assay component CCTE_GLTED_hTTR_0.5uM was analyzed at the assay endpoint CCTE_GLTED_hTTR_0.5uM in the positive analysis fitting direction relative to DMSO as the negative control and baseline of activity. Using a type of binding reporter, loss-of-signal activity can be used to understand a chemical's ability to displace T4 from transthyretin. To generalize the intended target to other relatable targets, this assay endpoint is annotated to the 'transporter' intended target family, where the subfamily is 'hormone carrier protein'.
In the case of `OCC(F)(F)OC(F)(F)C(F)(F)OC(F)(F)CO`, the AC50 is 40.1 µM (active).

With `O=S(=O)(F)C(F)(F)C(F)(F)C(F)(F)C(F)(F)C(F)(F)C(F)(F)C(F)(F)C(F)(F)F`, the half-maximal activity concentration (AC50) was 55 µM (active).

As to `OCC(F)(F)OC(F)(F)C(F)(F)OC(F)(F)C(F)(F)OC(F)(F)F`, the AC50 was 51.7 µM (active).

For the compound `O=C(O)C=CC(F)(C(F)(F)F)C(F)(F)F`, the AC50 was 9.44 µM (active).

Take `C=CC(=O)OCC(F)(F)C(F)F`: the AC50 was 56.8 µM (active).

`COC(=O)C(F)(F)C(F)(F)OC(F)(C(F)(F)F)C(F)(F)OC(F)=C(F)F` (centres undefined): the AC50 was 0.977 µM (active).

Take `O=C(O)C(F)(F)OC(F)(F)C(F)(F)OC(F)(F)C(=O)O`: the AC50 is 0.746 µM (active).

Regarding `O=C(O)C(F)(F)OC(F)(F)C(F)(F)OC(F)(F)F`, the AC50 was 3.59 µM (active).

Turning to `OCC(F)(F)OC(F)(F)C(F)(F)OC(F)(F)C(F)(F)OC(F)(F)CO`, the AC50 was 9.52 µM (active).

System in a further assay: not listed separately
The assay can be described thus: CCTE_Deisenroth_5AR_NBTE_acceptor: CCTE's 5alpha-reductase NanoBRET Target Engagement Assay - Autofluorescence Screen, Deisenroth Lab (AID 2284321).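 Note: compound fluorescence in the acceptor channel under 460 nm excitation flags autofluorescence artifacts.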 Conditions: actives raise or lower the signal. Put shortly: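 Using three independent plate-reader runs, nominal 100 uM chemicals were checked for intrinsic fluorescence (ex 460 nm). DMSO defined the baseline for bidirectional fitting.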
In the case of `O=C(O)C1C(C(=O)O)C2(Cl)C(Cl)=C(Cl)C1(Cl)C2(Cl)Cl` (centres undefined), the compound was called inactive.

As to `CCOP(=S)(OCC)SCSCC`, the compound was classed as inactive.

Turning to `ClC1=C(Cl)C2(Cl)C3C(Cl)C(Cl)CC3C1(Cl)C2(Cl)Cl` (centres undefined), the call was inactive.

Take `O=P(OCC(Br)CBr)(OCC(Br)CBr)OCC(Br)CBr` (centres undefined): the compound was classed as inactive.

For `CC1(C)CN=C(NN=C(/C=C/c2ccc(C(F)(F)F)cc2)/C=C/c2ccc(C(F)(F)F)cc2)NC1`, the AC50 was 50 µM (active).

Take `CCCN(CCC)c1c([N+](=O)[O-])cc(C(C)C)cc1[N+](=O)[O-]`: the compound was called inactive.

Consider `c1ccc2c(c1)Nc1ccccc1S2`, for which the result was inactive.

A further assay concerns SRD5A2 (gene 6716). The assay can be described thus: CCTE_Deisenroth_5AR_NBTE_ratio: CCTE's 5alpha-reductase NanoBRET Target Engagement Assay - Ratio, Deisenroth Lab (AID 2284322). Conditions: actives raise or lower the signal. Put shortly:
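HEK293T transiently expressing SRD5A2-NanoLuc; cells exposed to chemical (8-point, 10 nM - 29.9 uM) for 5 h total, testosterone tracer added for final 2 h. NanoBRET acceptor/donor ratio (650/460 nm), bidirectional fit vs DMSO.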
Consider `O=C(O)C1C(C(=O)O)C2(Cl)C(Cl)=C(Cl)C1(Cl)C2(Cl)Cl` (centres undefined), for which the outcome was inactive.

For the compound `CCOP(=S)(OCC)SCSCC`, the outcome was inactive.

For `ClC1=C(Cl)C2(Cl)C3C(Cl)C(Cl)CC3C1(Cl)C2(Cl)Cl` (centres undefined), the outcome was inactive.

As to `O=P(OCC(Br)CBr)(OCC(Br)CBr)OCC(Br)CBr` (centres undefined), the AC50 is 26.8 µM (active).

On to `CC1(C)CN=C(NN=C(/C=C/c2ccc(C(F)(F)F)cc2)/C=C/c2ccc(C(F)(F)F)cc2)NC1`, for which the AC50 was 50 µM (active).

Consider `CCCN(CCC)c1c([N+](=O)[O-])cc(C(C)C)cc1[N+](=O)[O-]`, for which the result was inactive.

As to `c1ccc2c(c1)Nc1ccccc1S2`, the half-maximal activity concentration (AC50) was 23.7 µM (active).

Source of the values: PubChem BioAssay (EPA / NIEHS).
